In PubChem BioAssay (Tox21):
Records with an inconclusive call do not appear. Calls of active or inactive are those of the source. Unless noted, the call rests on the fitted dose curve; in most records, active means well fitted curve in the direction sought with a large enough effect in the repeat runs; inconclusive means weak or mixed curves; inactive means no such curve, though single readings can be large; an effect the other way counts as inactive or inconclusive.

How the values were obtained:
[1] = qHTS assay to identify small molecule agonists of the estrogen receptor alpha (ER-alpha) signaling pathway in the presence of an antagonist - cell viability counter screen (AID 1259386);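 further: series mostly up to about 92 µM; cells exposed to compounds for 22 h at 37 °C before the viability read; nearly all actives have a fitted effect of over 30% in size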
Outline: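 Steps: 5-day stripped-FBS culture; seed and incubate 24hr; add ICI-182,780 (10.0nM final); pin 15-point compound titration; incubate 22hr at 37C; add CellTiter-Fluor at 21hr; read fluorescence.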

[2] = target: Progesterone receptor (Homo sapiens) (UniProt P06401); assay: qHTS assay to identify small molecule agonists of the progesterone receptor (PR) signaling pathway (AID 1346784; calls by dose curve; further: nearly all actives have a fitted effect of over 30% in size)
Sequence of Progesterone receptor (Homo sapiens) (P06401 whole entry, looked up): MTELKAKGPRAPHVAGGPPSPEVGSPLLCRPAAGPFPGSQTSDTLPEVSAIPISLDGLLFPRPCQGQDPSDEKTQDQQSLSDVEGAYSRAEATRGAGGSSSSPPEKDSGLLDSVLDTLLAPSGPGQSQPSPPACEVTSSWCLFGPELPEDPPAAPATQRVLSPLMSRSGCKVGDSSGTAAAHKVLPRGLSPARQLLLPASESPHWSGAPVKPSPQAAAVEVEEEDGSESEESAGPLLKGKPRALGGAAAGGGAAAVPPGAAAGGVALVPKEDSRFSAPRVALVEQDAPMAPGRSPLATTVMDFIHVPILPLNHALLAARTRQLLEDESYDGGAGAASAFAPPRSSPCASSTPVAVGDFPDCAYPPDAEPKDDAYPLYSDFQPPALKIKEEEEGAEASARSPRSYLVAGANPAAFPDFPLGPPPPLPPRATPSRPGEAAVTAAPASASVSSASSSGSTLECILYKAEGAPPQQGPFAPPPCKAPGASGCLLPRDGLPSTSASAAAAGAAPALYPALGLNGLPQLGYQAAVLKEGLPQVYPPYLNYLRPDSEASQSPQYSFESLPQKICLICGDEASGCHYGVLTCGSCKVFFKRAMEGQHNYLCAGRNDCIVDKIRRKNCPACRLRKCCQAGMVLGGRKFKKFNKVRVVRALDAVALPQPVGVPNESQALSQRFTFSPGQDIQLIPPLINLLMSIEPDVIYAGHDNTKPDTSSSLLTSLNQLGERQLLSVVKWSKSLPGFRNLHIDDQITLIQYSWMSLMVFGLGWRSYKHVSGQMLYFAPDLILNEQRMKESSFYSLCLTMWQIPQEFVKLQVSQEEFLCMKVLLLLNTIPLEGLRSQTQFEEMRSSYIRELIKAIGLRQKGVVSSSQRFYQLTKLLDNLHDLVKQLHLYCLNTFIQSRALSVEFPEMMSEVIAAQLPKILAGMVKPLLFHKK
Outline: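 Agonist qHTS: compounds pinned onto 3,000 PR-UAS-bla HEK 293T cells per well in charcoal-stripped serum medium, 16hr at 37C, then beta-lactamase activity measured by LiveBLAzer FRET fluorescence after 2 hours at room temperature.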

[3] = target: Progesterone receptor (Homo sapiens) (UniProt P06401); assay: qHTS assay to identify small molecule antagonists of the progesterone receptor (PR) signaling pathway (AID 1346795; active means well fitted inhibition curve with a large enough effect in the signal ratio in the repeat runs, not every such curve was filed as active; the % refers to the signal ratio)
Outline: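 Antagonist mode with agonist R5020 at 1 nM final and 16 hr incubation at 37C. Reporter was beta-lactamase driven by UAS in HEK293T (PR-UAS-bla), 2% charcoal-stripped serum; signal from LiveBLAzer FRET substrate, 2 hr at room temperature.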

[4] = qHTS assay to identify small molecule antagonists of the progesterone receptor (PR) signaling pathway - cell viability counter screen (AID 1346798); further: series mostly up to about 92 µM; nearly all actives have a fitted effect of over 50% in size
Outline: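 Cytotoxicity read as CellTiter-Glo luminescence (30 min, room temperature) in the same wells as the beta-lactamase readout. HEK293T PR-UAS-bla cells in charcoal-stripped 2% FBS received compound and R5020, then 16 h at 37C, 5% CO2.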

[5] = qHTS assay to identify small molecule agonists of the progesterone receptor (PR) signaling pathway - cell viability counter screen (AID 1346799; calls by dose curve; further: nearly all actives have a fitted effect of over 45% in size)
Outline: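 Cytotoxicity measured by CellTiter-Glo luminescence (30 min, RT) in the same wells as the PR beta-lactamase agonist read. Those HEK293T cells had 16 h compound treatment at 37 C in 2% charcoal-stripped FBS medium.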

[6] = qHTS assay to identify small molecule antagonists of the TGF-beta/Smad signaling pathway - cell viability counter screen (AID 1346824); further: nearly all actives have a fitted effect of over 50% in size
Outline: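 Cytotoxicity counter-screen run in the same wells as the beta-lactamase Smad reporter read: CellTiter-Glo luminescence after 30 min at room temperature. HEK 293T SBE-bla cells had 5 hr compound exposure at 37 C with TGF-beta1 (0.25 ng/mL stock).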

[7] = qHTS assay to identify small molecule agonists of the TGF-beta/Smad signaling pathway - cell viability counter screen (AID 1346829); further: top concentration of the series differs between compounds; nearly all actives have a fitted effect of over 45% in size
Outline: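 In parallel with the Smad reporter read, viability of HEK 293T cells stably carrying SBE-bla is quantified by ATP luminescence following 5 hr compound treatment.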

[8] = qHTS assay to identify small molecule agonists of the TGF-beta/Smad signaling pathway (AID 1346859; active means well fitted activation curve with a large enough effect in the signal ratio in the repeat runs, not every such curve was filed as active; the % refers to the signal ratio; further: series mostly up to about 77 µM)
Outline: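 Fluorescence (ex 405 nm; em 460 and 530 nm) was read 2 h after LiveBLAzer FRET substrate at RT. The preceding compound treatment of overnight-plated SBE-bla HEK293T cells lasted 5 h at 37 C.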

[9] = target: Thyrotropin-releasing hormone receptor (Homo sapiens) (UniProt P34981); assay: qHTS assay to identify small molecule antagonists of the thyrotropin-releasing hormone receptor (TRHR) signaling pathway (AID 1346877; active means well fitted inhibition curve with a large enough effect in the repeat runs, not every such curve was filed as active; further: series mostly up to about 51 µM)
Sequence of Thyrotropin-releasing hormone receptor (Homo sapiens) (P34981 whole entry, looked up): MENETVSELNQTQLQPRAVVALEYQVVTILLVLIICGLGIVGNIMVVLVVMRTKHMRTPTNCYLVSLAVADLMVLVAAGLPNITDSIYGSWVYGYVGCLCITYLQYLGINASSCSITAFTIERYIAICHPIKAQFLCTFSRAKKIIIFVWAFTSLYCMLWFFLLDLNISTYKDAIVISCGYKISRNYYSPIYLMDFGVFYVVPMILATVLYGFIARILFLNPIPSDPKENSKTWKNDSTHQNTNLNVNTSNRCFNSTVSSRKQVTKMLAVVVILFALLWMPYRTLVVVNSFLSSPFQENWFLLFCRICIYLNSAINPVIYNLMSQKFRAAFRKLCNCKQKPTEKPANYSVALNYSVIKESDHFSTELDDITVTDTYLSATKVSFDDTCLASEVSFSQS
Outline: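 Human TRHR in HEK293 cells; inhibition of the intracellular calcium rise triggered by 1 nM TRH was followed by fluorescence over 3 min. Compounds were run at 15 concentrations, three replicates each.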

[10] = target: Thyrotropin-releasing hormone receptor (Homo sapiens) (UniProt P34981); assay: qHTS assay to identify small molecule agonists of the thyrotropin-releasing hormone receptor (TRHR) signaling pathway (AID 1346891; calls by dose curve; further: series mostly up to about 58 µM)
Outline: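 Agonist-mode intracellular calcium readout: kinetic fluorescence over 3 min at 1 s intervals after compound addition to TRHR-HEK293 cells (18 h seeded, 2 h dye-loaded at 37 C). Fifteen concentrations, triplicates.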

Measured: Potency

Brc1ccc(Br)c(Br)c1
not listed: [9] | [10]
inactive: all other assays above

C=C(C)[C@H]1CC=C(C)C(=O)C1
not listed: [9] | [10]
inactive: all other assays above

CC(C)CC(C)O (stereo not drawn)
not listed: [9] | [10]
inactive: all other assays above

CC(C)OC(=O)COc1ccc(Cl)cc1Cl
not listed: [9] | [10]
inactive: all other assays above

COCCCN
inactive: all assays above

Cc1ccc(S(=O)(=O)N=C=O)cc1
inactive: all assays above

CCOCCOCCOCCO
inactive: all assays above

CC(=O)CC(C)(C)O
inactive: all assays above

COc1ccc(N)c(C)c1
not listed: [9] | [10]
inactive: all other assays above

CCNc1cccc(C)c1
not listed: [9] | [10]
inactive: all other assays above

CNC(=S)N(C)C
not listed: [9] | [10]
inactive: all other assays above

CCc1ccccc1CC
inactive: all assays above

CCOCC(=O)O
not listed: [9] | [10]
inactive: all other assays above

O=C(O)c1cc2ccccc2cc1O
not listed: [9] | [10]
inactive: all other assays above

CNC(=O)Oc1ccc2c(c1)[C@]1(C)CCN(C)[C@@H]1N2C
inactive: all assays above

CC1(C)OC[C@@H]2O[C@@]3(C(=O)O)OC(C)(C)O[C@H]3[C@@H]2O1
inactive: all assays above

O=C(O)c1ccc(C(=O)O)c(C(=O)O)c1
inactive: all assays above

CC(C)(C#N)c1cc(Cn2cncn2)cc(C(C)(C)C#N)c1
not listed: [9] | [10]
inactive: all other assays above

COC(=O)c1cccnc1
not listed: [9] | [10]
inactive: all other assays above

O=c1[nH]cnc2[nH]ncc12
not listed: [9] | [10]
inactive: all other assays above

NCCN1CCNCC1
not listed: [9] | [10]
inactive: all other assays above

CC1(C)S[C@@H]2[C@H](NC(=O)COc3ccccc3)C(=O)N2[C@H]1C(=O)O
inactive: all assays above

C=CC(C)CCCC(C)(C)O (stereo not drawn)
not listed: [9] | [10]
inactive: all other assays above

Nc1ccc(Cl)c(N)c1
not listed: [9] | [10]
inactive: all other assays above

NC(=S)NNC(N)=S
inactive: all assays above

CC(CCO)CC(C)(C)C (stereo not drawn)
inactive: all assays above

CC(C)=CCl
not listed: [9] | [10]
inactive: all other assays above

COc1ccccc1OCC(O)CO (stereo not drawn)
inactive: all assays above

CCOC(=O)n1ccn(C)c1=S
not listed: [9] | [10]
inactive: all other assays above

C=CCCCCCCCCC(=O)O
inactive: all assays above

C=CC[N+](C)(C)CC=C
inactive: all assays above

CCCCCCCCCCO
inactive: all assays above

C=C(C)C(=O)OCC(C)C
inactive: all assays above

O=C(O)c1ccccc1C(=O)O
not listed: [9] | [10]
inactive: all other assays above

CCNc1ccccc1
not listed: [9] | [10]
inactive: all other assays above

c1ccc2c(c1)Cc1ccccc1-2
not listed: [9] | [10]
inactive: all other assays above

CC(=O)OCc1ccco1
not listed: [9] | [10]
inactive: all other assays above

CCCCCCCCCCN
inactive: all assays above
